IEC-6 cytotox: counter-screen for KLF5 inhibitors: cytotoxicity in IEC-6 cells; 290,000 compounds, 0.78% hits; inhibition, % at 5 µM; IEC-6 cytotoxicity, luminescence viability;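 also: 0% = plate median of test compound wells and 100% = cytotoxic reference compound wells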
BaF3 parental: reduces parental Ba/F3 cell viability, JAK2V617F counter-screen; AID 1486; inhibition, % at 5.6 µM; CellTiter-Glo ATP luminescence; 220,000 compounds, 1.1% hits;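 active = inhibition above a per-campaign cutoff, the mean inhibition of all tested compounds plus 3 SD, cut at about 27% in these data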;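 also: 0% = DMSO wells and 100% = JAK Inhibitor I control wells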
APP transl inh: APP translation inhibition | SH-SY5Y APP 5'UTR-luciferase reporter, luminescence | inhibition, % at 2 µM | 190,000 compounds, 0.82% hits | AID 1285;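 active = inhibition above a set limit, derived from the sample mean plus 3 SD, cut at about 45% in these data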
Ba/F3 V617F tox: lowers viability of Ba/F3 cells expressing EpoR and JAK2V617F | ATP luminescence | inhibition, % at 5.6 µM | 220,000 compounds, 1.1% hits | AID 1446;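 active = inhibition above the campaign mean plus 3 SD over all tested compounds, cut at about 24% in these data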;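 also: cytokine-independent growth of Ba/F3 cells driven by EpoR plus mutant JAK2; 0% = DMSO-treated cells and 100% = JAK inhibitor I control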
KLF5 inhibitor: suppresses KLF5 promoter-driven expression; DLD-1 KLF5 promoter-luciferase reporter, luminescence; inhibition, % at 5 µM; 290,000 compounds, 0.23% hits;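 active = inhibition above a per-plate limit of that plate's mean compound inhibition plus 3 SD, cut at about 60% in these data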;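 also: 0% = DMSO wells and 100% = LY294002 at 200 µM; higher means less KLF5 promoter-driven luciferase light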
IEC-6 tox confirm: confirmation of cytotoxic compounds in rat IEC-6 intestinal epithelial cells; IEC-6 rat intestinal epithelial viability, luminescence; inhibition, % at 5 µM; shares compounds with IEC-6 cytotox; 1,900 compounds, 63% hits;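 also: 0% = vehicle and 100% = reference cytotoxic drug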
Active calls of the source: *; . = no result shown. Most compounds without a hit are left out; they make up all but 1.9% or so of the library. Rule as the data show it, unless noted: active = inhibition above about 22%; inactive = the rest.

SMILES	IEC-6 cytotox	BaF3 parental	APP transl inh	Ba/F3 V617F tox	KLF5 inhibitor	IEC-6 tox confirm
CC(C)CC(COCc1ccc([N+](=O)[O-])cc1)N1CCN(C(=O)c2ccc(C(F)(F)F)cc2)CCC1=O (centres undefined)	-2	8	11	9	-10	.
COC(=O)C(COC(=O)c1c(F)cccc1F)NC(=O)c1c(F)cccc1F (centres undefined)	4	.	.	.	0	.
CC(C)c1ccc(OCC(=O)N2CCN(c3ccccn3)CC2)c(Br)c1	0	.	.	.	-15	.
CCOc1ccc(N(C)S(=O)(=O)c2cc(-c3cc(C)no3)ccc2C(C)C)cc1	1	.	.	.	-16	.
Cc1ccc(NC(=O)c2nsc(Cl)c2Cl)cc1	24*	-3	.	2	-131	-4
CC(C)(C)NC(=O)CSc1nnc(CN2CCCCCC2=O)n1-c1ccccn1	0	5	16	1	-1	.
COc1cccc(/C=C2\SC(=S)N(c3cccnc3)C2=O)c1OC	12	-3	-17	1	-23	.
Nc1nonc1-n1nnc(C(=O)N/N=C/c2cc(Br)ccc2O)c1CNc1ccccc1	39*	.	.	.	28	41*
COc1cc(CC(=O)OCC(=O)c2ccc3c(c2)OCCO3)cc(OC)c1OC	88*	79*	94*	72*	42	56*
CCn1c(COc2cccc(OC)c2)nnc1SCC(=O)Nc1cc(OC)ccc1OC	0	-2	8	-4	-8	.
CCOc1cc(C(=O)NC2=NCCS2)cc(OCC)c1OCC	0	3	-11	0	-7	.
CC(Oc1ccc(Cl)cc1)C(=O)NCCN1C(=O)S/C(=C\c2cccnc2)C1=O (centres undefined)	6	3	-1	5	6	.
CCCC(C)C(=O)Nc1cc([N+](=O)[O-])ccc1Cl (centres undefined)	-2	6	1	2	-14	.
COc1c(C)cc(C(=O)C2CCCN(C(=O)c3ccoc3)C2)cc1C (centres undefined)	4	-2	0	-2	-18	.
COCc1ccc(C(=O)NC2CC(C)(C)Cc3c2cnn3-c2ccc(OC)cc2)o1 (centres undefined)	12	.	.	.	-34	.
Cc1c(C(N)=O)sc(N)c1C(=O)OC(C)C	6	1	-7	-3	-16	.
C/C=C/c1ccc(OCC(O)CN2CCCCC2CC)c(OC)c1 (centres undefined)	-3	4	10	0	-15	.
COc1cc(/C=N/NC(=S)NC2CC3C=CC2C3)cc(OC)c1OC (centres undefined)	28*	-6	.	4	-21	2
COC(=O)c1cccc(Nc2c3c(nc4ccccc24)CCC3)c1	28*	.	.	.	-7	8
CCN1CCN(CCNC(=O)c2ccc(/C=C3/Sc4ccccc4N(Cc4ccccc4C)C3=O)cc2)CC1	30*	14	-1	7	-71	18
COc1cccc(C(=O)N2N=C(c3ccccn3)CC2(O)C(F)(F)F)c1 (centres undefined)	24*	-1	.	-1	-16	12
CCC1=NN(C(=O)c2ccc(Br)cc2)C(O)(c2ccc(C)cc2)C1 (centres undefined)	0	7	8	3	7	.
CCOC(=O)N1CCc2c(sc3c2c(=O)n(-c2ccc(CC)cc2)c(=O)n3CC(=O)NCC2CCCO2)C1 (centres undefined)	26*	.	.	.	-2	8
O=C(c1ccco1)N1CCN(S(=O)(=O)c2ccc(Cl)s2)CC1	2	7	3	0	-11	.
COc1cc(/C=C2\N=C(c3ccccc3)NNC2=O)cc(OC)c1OC	59*	79*	.	72*	44	53*
SMILES	IEC-6 cytotox	BaF3 parental	APP transl inh	Ba/F3 V617F tox	KLF5 inhibitor	IEC-6 tox confirm
Cc1ccc(-c2nc(N)n(C(=O)c3cccs3)n2)cc1	1	0	-18	-6	5	.
Cc1cccc(NC2=NC(C)(C)N=C(N)N2)c1	77*	101*	4	99*	20	70*
Cc1ccccc1NC(=O)CSc1nc2scc(C)c2c(=O)[nH]1	37*	.	.	.	-16	21
COc1ccccc1Nc1c2c(nc3ccccc13)CCC2	48*	.	.	.	14	31*
CC(C)(C)c1ccc(C(=O)/C(C#N)=C/c2cccs2)cc1	-3	-3	.	-2	-9	.
O=C(Nc1ccc2c(c1)OCCO2)c1cc(F)c(F)cc1Cl	-2	.	.	.	-104	.
Cc1cccc2c1N(CCOc1ccccc1Cl)C(=O)C2=O	50*	11	8	19	-8	21
COc1cc(/C=N/Nc2snc(SC)c2C#N)cc(OC)c1OC	26*	5	8	4	-6	49*
Cc1cc(C(=O)NC2CCCc3c2cnn3-c2cccc(C)c2C)n(C)n1 (centres undefined)	36*	.	.	.	20	29*
N#CC1=C(N)Oc2ccc3ccccc3c2C1c1cccnc1 (centres undefined)	55*	34*	54*	53*	47	48*
O=C(Cn1nnc(N2CCCC2)n1)N/N=C/c1ccc(Cl)cc1	-7	-5	.	-3	-15	.
Cc1cccc(C(=O)N[C@H](C(=O)Nc2nc3ccccc3[nH]2)C(C)C)c1	74*	27*	62*	77*	17	56*
O=C(CCC(=O)N1CCOc2ccccc21)Nc1cc(F)ccc1F	-2	.	.	.	-15	.
CCCOc1ccc(C2/C(=C(\O)c3c(C)[nH]c(C(=O)OC)c3C)C(=O)C(=O)N2CCN(C)C)cc1 (centres undefined)	5	3	-21	1	-17	.
CCOC(=O)c1c[nH]c2c(C(=O)c3ccccc3)cc(Cl)cc2c1=O	2	.	.	.	0	.
Nc1nc(CCl)nc(Nc2cccc3ccccc23)n1	91*	28*	.	100*	-5	8
O=C(NCCSc1ccc(Br)cc1)c1ccccc1	-3	-2	14	-3	-25	.
CCC1=Nc2cc(C(=O)NCC3CCCO3)ccc2Sc2ccc(Cl)cc21 (centres undefined)	35*	6	.	5	19	38*
CCN(CC)c1ccc2cc(C(C)=O)c(=O)oc2c1	2	5	-17	-2	-7	.
CCCCC(=O)NC(=S)Nc1ccccc1C(=O)Nc1ccccc1	1	0	6	-4	-9	.
Cc1ccc(NC(=O)c2nc(S(=O)(=O)Cc3ccccc3C)ncc2Cl)cc1C	31*	.	.	.	6	16
O=C1CCCc2ccccc2N1Cc1ccc(F)cc1	-2	6	2	0	8	.
CCCC(O)(CCN(C)C)c1ccc(OC)cc1 (centres undefined)	6	4	-12	3	-25	.
CCN1CCCC1CNC(=O)C1CCN(Cc2nc(-c3cccc(Br)c3)oc2C)CC1 (centres undefined)	49*	31*	-5	12	12	99*
CCCOc1ccc(C(=O)NNC(=S)NC(=O)c2cccs2)cc1	39*	.	.	.	28	50*
Clc1ccc(Cn2ncc3c(NCc4ccccc4)ncnc32)cc1	28*	10	23	2	45	27*
O=C1C=C(NCCN2CCOCC2)C(=O)c2cnccc21	99*	11	13	8	30	100*
Cn1c(=N)n(CC(=O)c2ccc(F)cc2)c2ccccc21	8	.	.	.	61	.
O=C(O)c1ccc(NC2=C/C(=N/S(=O)(=O)c3ccccc3)c3ccccc3C2=O)cc1	25*	5	6	-1	4	-10

Assay outcomes (PubChem)
